Assay results reported in PubChem BioAssay (EPA / NIEHS).
Inconclusive results are not listed. Activity calls are given as the source filed them. Rule for the calls, unless noted: active = hit-call score of the fitted dose curve at least 0.9, where 1 is the maximum; inactive = score below 0.9.

Assays:
[1] = ATG_E_Box_CIS: Attagene CIS-FACTORIAL HepG2 Assay for human Enhancer Box (E-box) (AID 2282936); settings: HepG2 E-box cis-reporter transcription, actives raise or lower the signal
Method in brief: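 Fluorescent reporter fragments separated by capillary electrophoresis gave the signal; mRNA came from HepG2 cells transfected with cis-element reporters and treated 24 h. Curves fitted bidirectionally relative to DMSO controls.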

[2] = ATG_FoxO_CIS: Attagene CIS-FACTORIAL HepG2 Assay for human Forkhead box O (FoxO) (AID 2282943); settings: HepG2 Attagene cis-reporter, FoxO element, mRNA; actives raise or lower the signal
Method in brief: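 HepG2, transient MRTU transfection (cis element, endogenous TFs). Dose 24 h. TriZol RNA → oligo(dT) RT → PCR → 6-FAM primer extension → HpaI cut → CE. Gain/loss vs DMSO.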

[3] = ATG_GRE_CIS: Attagene CIS-FACTORIAL HepG2 Assay for human Glucocorticoid Response Elements (GRE) (AID 2282947); settings: HepG2 GRE cis-reporter, Attagene multiplex mRNA; actives raise or lower the signal
Method in brief: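 Multiplexed cis-reporter mRNA induction, HepG2, 24 h post-dose. RT-PCR, FAM-labelled, HpaI-digested amplicons by CE. Bidirectional fit vs DMSO.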

[4] = ATG_PPRE_CIS: Attagene CIS-FACTORIAL HepG2 Assay for human Peroxisome Proliferator-activated Response Element (PPRE) (AID 2282958); settings: HepG2 PPRE cis-element reporter, Attagene transcription factor profiling; actives raise or lower the signal
Method in brief: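 DMSO served as negative control and baseline for bidirectional curve fitting. Signal came from PPRE-regulated reporter mRNA in HepG2 cells, measured 24 h post-dosing by RT-PCR, 6-FAM primer extension and capillary electrophoresis.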

[5] = ATG_Sox_CIS: Attagene CIS-FACTORIAL HepG2 Assay for human SRY-box transcription factor (SOX) (AID 2282960); settings: HepG2 Attagene cis-factorial SOX reporter, mRNA; actives raise or lower the signal
Method in brief: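 Fluorescence-labelled cDNA fragments from reporter transcripts, sized by CE, give the signal. Cells: HepG2, transiently transfected with cis-regulated reporter units. Exposure 24 h; DMSO negative control; bidirectional curve fitting.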

[6] = ATG_SREBP_CIS: Attagene CIS-FACTORIAL HepG2 Assay for human Sterol Regulatory Element Binding (SREBP) (AID 2282962); settings: HepG2 Attagene cis-factorial SREBP reporter, mRNA; actives raise or lower the signal
Method in brief: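 Endogenous factor activity is measured in HepG2 through multiplexed reporter units under cis-element control. Following a 24 h incubation, reporter transcripts are reverse-transcribed, PCR-amplified and sized by capillary electrophoresis; activity is fitted in both directions relative to DMSO.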

[7] = molecular target: Hepatocyte nuclear factor 4-alpha (Homo sapiens) (UniProt P41235); assay: ATG_HNF4a_TRANS: Attagene TRANS-FACTORIAL HepG2 Assay for human Hepatocyte Nuclear Factor 4 alpha (HNF4a) (AID 2282982; active = hit-call score of the fitted dose curve at least 0.9, where 1 is the maximum); settings: HepG2 HNF4a transactivation reporter, mRNA readout
Method in brief: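 Multiplexed reporter assay: transfected HepG2, 24 h exposure, total RNA → oligo(dT) RT → PCR → 6-FAM extension → HpaI digest → CE fluorescence. DMSO = negative control.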

[8] = ATG_M_06_TRANS: Attagene TRANS-FACTORIAL HepG2 Assay for M06 Transcription Factor (Internal Marker) (AID 2282983; active = hit-call score of the fitted dose curve at least 0.9, where 1 is the maximum;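 note: reporter transcript level by RT-PCR then capillary electrophoresis fluorescence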); settings: HepG2 Attagene TRANS M06 internal marker reporter
Method in brief: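 mRNA levels of a reporter transcript, quantified as FAM fluorescence on capillary electrophoresis, served as readout. HepG2 cells expressing exogenous GAL4-chimera reporter constructs were exposed for 24 h. Gain of signal over DMSO was evaluated.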

[9] = molecular target: Nuclear respiratory factor 1 (Homo sapiens) (UniProt Q16656); assay: ATG_NRF1_CIS: Attagene CIS-FACTORIAL HepG2 Assay for human Nuclear Respiratory Factor 1 (NRF1) Orphan Gene (AID 2282987); settings: HepG2 NRF1 cis-element reporter, Attagene multiplex; actives raise or lower the signal
Method in brief: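 Reporter mRNA induction or loss in HepG2 cells after 24 h dosing; cis-regulated reporter constructs report endogenous transcription-factor activity. Quantified by RT-PCR/capillary electrophoresis fluorescence, DMSO-referenced.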

[10] = ATG_NFI_CIS: Attagene CIS-FACTORIAL HepG2 Assay for human Nuclear Factor I (NFI) (AID 2282989); settings: HepG2 cis-regulatory reporter, NFI response element transcription; actives raise or lower the signal
Method in brief: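 Read-out: reporter mRNA via RT-PCR plus capillary electrophoresis with fluorescence detection. Transiently transfected HepG2 (endogenous TF activity on cis promoters), 24 h compound exposure; gain or loss of signal fitted against DMSO.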

[11] = molecular target: Peroxisome proliferator-activated receptor gamma (Homo sapiens) (UniProt P37231); assay: ATG_PPARg_TRANS: Attagene TRANS-FACTORIAL HepG2 Assay for human Peroxisome Proliferator-activated Receptor-gamma (PPARg) (AID 2283007; active = hit-call score of the fitted dose curve at least 0.9, where 1 is the maximum)
Method in brief: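 Chimeric NR-Gal4 transactivation is measured in transiently transfected HepG2 cells by reporter mRNA induction at 24 h. Detection uses RT-PCR with fluorescent labelling and capillary electrophoresis; DMSO defines baseline.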

[12] = molecular target: Nuclear receptor subfamily 1 group I member 2 (Homo sapiens) (UniProt O75469); assay: ATG_PXR_TRANS: Attagene TRANS-FACTORIAL HepG2 Assay for human Pregnane X Receptor (PXR) (AID 2283008; active = hit-call score of the fitted dose curve at least 0.9, where 1 is the maximum)
Method in brief: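 HepG2 transfected (FuGene 6) with GAL4-UAS reporter units + PXR-Gal4 chimera; dosed 24 h. Total RNA → oligo(dT) RT → PCR → 6-FAM primer extension → HpaI cut → CE. Gain-of-signal vs DMSO.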

[13] = ATG_BRE_CIS: Attagene CIS-FACTORIAL HepG2 Assay for human Bone Morphogenetic Protein (BMP) Response Element (BRE) (AID 2282933); settings: HepG2 BMP response element reporter, Attagene transcription factor profiling; actives raise or lower the signal
Method in brief: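 Read-out: reporter mRNA induction quantified by RT-PCR and capillary electrophoresis after 24 h chemical exposure of transfected HepG2 cells. Endogenous factor activity on the BMP response element; gain or loss fitted against DMSO baseline.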

[14] = ATG_PBREM_CIS: Attagene CIS-FACTORIAL HepG2 Assay for human Phenobarbital-responsive Enhancer Module (PBREM) (AID 2282955); settings: HepG2 PBREM cis-reporter, Attagene multiplexed transcription; actives raise or lower the signal
Method in brief: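 Multiplexed cis-reporter readout in human hepatoma HepG2 cells; PBREM-regulated transcript quantified after 24 h exposure by fluorescent RT-PCR fragment analysis. Signal changes up or down fitted relative to DMSO.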

[15] = molecular target: X-box-binding protein 1 (Homo sapiens) (UniProt P17861); assay: ATG_Xbp1_CIS: Attagene CIS-FACTORIAL HepG2 Assay for human X-box Binding Protein 1 (XBP1) (AID 2282972); settings: HepG2 XBP1 cis-element reporter, Attagene multiplex; actives raise or lower the signal
Method in brief: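 Multiplexed cis-reporter readout in transfected HepG2 liver cells. Exposure lasted 24 hours. Activity in either direction was fitted against DMSO as negative control and baseline.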

[16] = molecular target: Retinoic acid receptor RXR-alpha (Homo sapiens) (UniProt P19793); assay: ATG_RXRa_TRANS: Attagene TRANS-FACTORIAL HepG2 Assay for human Retinoid X Receptor alpha (RXRa) (AID 2283012; active = hit-call score of the fitted dose curve at least 0.9, where 1 is the maximum)
Method in brief: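 Chimeric NR-GAL4 trans-activation in HepG2, 24 h treatment; reporter transcripts quantified by fluorescence on capillary electrophoresis, analysed for upward change from DMSO.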

[17] = molecular target: human Retinoid X Receptor beta (RXRb), RXRB (gene 6257) (UniProt P28702); assay: ATG_RXRb_TRANS: Attagene TRANS-FACTORIAL HepG2 Assay for human Retinoid X Receptor beta (RXRb) (AID 2283013; active = hit-call score of the fitted dose curve at least 0.9, where 1 is the maximum)
Method in brief: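 After a 24 h incubation with test chemical, transfected HepG2 cells carrying NR-Gal4 fusions and GAL4-UAS reporter transcription units yield RNA whose reporter cDNA is FAM-labelled, HpaI-cut and sized by capillary electrophoresis; increases over DMSO are scored.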

[18] = molecular target: Cellular tumor antigen p53 (Homo sapiens) (UniProt P04637); assay: TOX21_p53_BLA_p3_ratio: Tox21 HCT-116 p53 Agonism Beta-lactamase Assay, Ratio, Phase 3 (AID 2283596; active = hit-call score of the fitted dose curve at least 0.9, where 1 is the maximum)
Method in brief: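 Cells were seeded at 4000/well, rested 5 h at 37C, then dosed with DMSO compound solutions (217-fold dilution) for 16 h. CCF4-AM substrate was loaded for 2 h at room temperature, and the 460/530 nm emission ratio was fitted for gain of signal versus DMSO.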

[19] = molecular target: Cellular tumor antigen p53 (Homo sapiens) (UniProt P04637); assay: TOX21_p53_BLA_p4_ratio: Tox21 HCT-116 p53 Agonism Beta-lactamase Assay, Ratio, Phase 4 (AID 2283601; active = hit-call score of the fitted dose curve at least 0.9, where 1 is the maximum)
Method in brief: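 Signal is the blue/green (460nm/530nm) ratio of cleaved versus uncleaved CCF4-AM substrate, read after 2 h substrate loading. Cells were HCT116 carrying the p53-responsive beta-lactamase reporter, dosed 16 h at 37C, 5% CO2; CellTiter-Glo measured in parallel.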

[20] = molecular target: Cellular tumor antigen p53 (Homo sapiens) (UniProt P04637); assay: TOX21_p53_BLA_p5_ratio: Tox21 HCT-116 p53 Agonism Beta-lactamase Assay, Ratio, Phase 5 (AID 2283599; active = hit-call score of the fitted dose curve at least 0.9, where 1 is the maximum)
Method in brief: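 Beta-lactamase reporter ratio (blue 460 nm over green 530 nm, 405 nm excitation) after 2 h CCF4-AM loading, in HCT-116 cells exposed 16 h at 37 C to compounds pinned at 217-fold dilution. Increases relative to DMSO baseline scored.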

Measured: AC50

Chain of Nuclear receptor subfamily 1 group I member 2 (Homo sapiens) (O75469 whole entry, looked up, the tested form may be a part): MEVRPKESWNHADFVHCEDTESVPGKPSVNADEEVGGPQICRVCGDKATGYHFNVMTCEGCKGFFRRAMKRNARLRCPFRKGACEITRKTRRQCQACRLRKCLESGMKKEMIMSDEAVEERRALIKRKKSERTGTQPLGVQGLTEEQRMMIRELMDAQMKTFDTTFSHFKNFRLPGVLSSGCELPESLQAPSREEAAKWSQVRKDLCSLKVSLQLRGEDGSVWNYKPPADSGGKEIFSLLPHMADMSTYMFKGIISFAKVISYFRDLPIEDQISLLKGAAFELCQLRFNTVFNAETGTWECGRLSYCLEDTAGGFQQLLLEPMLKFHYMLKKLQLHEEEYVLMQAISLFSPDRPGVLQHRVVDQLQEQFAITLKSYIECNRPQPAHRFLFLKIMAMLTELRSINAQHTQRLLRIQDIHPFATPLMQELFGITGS
Chain of human Retinoid X Receptor beta (RXRb), RXRB (gene 6257) (P28702 whole entry, looked up, the tested form may be a part): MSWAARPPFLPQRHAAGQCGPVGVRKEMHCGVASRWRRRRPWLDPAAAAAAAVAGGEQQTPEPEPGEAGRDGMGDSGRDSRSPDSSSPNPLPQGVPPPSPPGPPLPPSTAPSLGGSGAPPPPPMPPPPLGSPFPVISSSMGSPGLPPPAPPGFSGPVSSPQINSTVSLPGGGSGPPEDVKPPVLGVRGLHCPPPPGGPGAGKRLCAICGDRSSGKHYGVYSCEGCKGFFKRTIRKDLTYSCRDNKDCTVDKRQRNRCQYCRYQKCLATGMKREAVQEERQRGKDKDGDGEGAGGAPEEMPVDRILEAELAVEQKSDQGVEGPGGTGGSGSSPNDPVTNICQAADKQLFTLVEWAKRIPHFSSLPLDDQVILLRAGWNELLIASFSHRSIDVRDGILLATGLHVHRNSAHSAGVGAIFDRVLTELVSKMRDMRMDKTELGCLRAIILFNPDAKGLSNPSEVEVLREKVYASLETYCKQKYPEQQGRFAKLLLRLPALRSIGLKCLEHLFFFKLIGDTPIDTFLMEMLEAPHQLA
Chain of X-box-binding protein 1 (Homo sapiens) (P17861 whole entry, looked up): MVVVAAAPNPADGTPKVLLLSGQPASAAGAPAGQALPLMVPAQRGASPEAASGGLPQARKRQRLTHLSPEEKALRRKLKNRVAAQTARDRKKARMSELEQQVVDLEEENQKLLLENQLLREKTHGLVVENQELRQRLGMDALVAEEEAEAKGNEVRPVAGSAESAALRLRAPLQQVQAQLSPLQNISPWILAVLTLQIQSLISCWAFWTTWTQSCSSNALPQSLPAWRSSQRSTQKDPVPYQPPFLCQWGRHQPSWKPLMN
Chain of Cellular tumor antigen p53 (Homo sapiens) (P04637 whole entry, looked up): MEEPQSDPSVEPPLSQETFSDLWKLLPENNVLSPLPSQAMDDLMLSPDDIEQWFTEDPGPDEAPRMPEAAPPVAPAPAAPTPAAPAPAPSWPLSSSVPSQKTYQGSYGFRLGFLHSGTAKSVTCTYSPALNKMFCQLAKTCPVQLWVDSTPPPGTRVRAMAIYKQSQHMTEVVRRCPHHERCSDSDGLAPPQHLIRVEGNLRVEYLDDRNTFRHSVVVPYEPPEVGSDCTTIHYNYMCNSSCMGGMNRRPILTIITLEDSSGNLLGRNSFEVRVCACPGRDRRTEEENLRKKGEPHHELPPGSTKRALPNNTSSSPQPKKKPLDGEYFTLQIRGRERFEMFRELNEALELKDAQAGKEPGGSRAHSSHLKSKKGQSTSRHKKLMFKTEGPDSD
Chain of Peroxisome proliferator-activated receptor gamma (Homo sapiens) (P37231 whole entry, looked up, the tested form may be a part): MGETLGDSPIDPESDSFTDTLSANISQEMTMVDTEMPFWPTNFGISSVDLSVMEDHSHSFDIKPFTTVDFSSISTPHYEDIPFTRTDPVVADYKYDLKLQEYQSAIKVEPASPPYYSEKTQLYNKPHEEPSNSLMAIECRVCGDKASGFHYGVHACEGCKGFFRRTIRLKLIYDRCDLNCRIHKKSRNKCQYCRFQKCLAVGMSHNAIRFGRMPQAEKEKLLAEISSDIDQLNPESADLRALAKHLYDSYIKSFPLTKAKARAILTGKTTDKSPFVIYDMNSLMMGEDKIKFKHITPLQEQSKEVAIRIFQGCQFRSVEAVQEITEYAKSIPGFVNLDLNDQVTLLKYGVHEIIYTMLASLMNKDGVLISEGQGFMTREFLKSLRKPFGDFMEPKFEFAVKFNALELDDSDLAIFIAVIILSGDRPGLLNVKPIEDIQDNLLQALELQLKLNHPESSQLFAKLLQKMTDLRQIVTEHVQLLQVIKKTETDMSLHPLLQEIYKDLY
Chain of Retinoic acid receptor RXR-alpha (Homo sapiens) (P19793 whole entry, looked up, the tested form may be a part): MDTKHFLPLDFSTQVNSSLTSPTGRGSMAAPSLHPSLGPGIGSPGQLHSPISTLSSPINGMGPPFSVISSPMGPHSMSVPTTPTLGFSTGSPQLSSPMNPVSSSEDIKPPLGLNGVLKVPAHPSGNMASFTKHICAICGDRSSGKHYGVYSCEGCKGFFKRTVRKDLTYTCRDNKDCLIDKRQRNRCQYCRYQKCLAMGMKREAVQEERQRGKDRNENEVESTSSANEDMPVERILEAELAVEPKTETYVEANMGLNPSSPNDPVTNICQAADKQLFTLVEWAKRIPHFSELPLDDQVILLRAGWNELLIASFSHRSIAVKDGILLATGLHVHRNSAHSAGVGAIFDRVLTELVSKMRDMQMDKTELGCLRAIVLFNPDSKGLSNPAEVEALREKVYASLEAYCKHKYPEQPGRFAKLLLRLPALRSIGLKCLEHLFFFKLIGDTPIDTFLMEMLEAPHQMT
Chain of Nuclear respiratory factor 1 (Homo sapiens) (Q16656 whole entry, looked up): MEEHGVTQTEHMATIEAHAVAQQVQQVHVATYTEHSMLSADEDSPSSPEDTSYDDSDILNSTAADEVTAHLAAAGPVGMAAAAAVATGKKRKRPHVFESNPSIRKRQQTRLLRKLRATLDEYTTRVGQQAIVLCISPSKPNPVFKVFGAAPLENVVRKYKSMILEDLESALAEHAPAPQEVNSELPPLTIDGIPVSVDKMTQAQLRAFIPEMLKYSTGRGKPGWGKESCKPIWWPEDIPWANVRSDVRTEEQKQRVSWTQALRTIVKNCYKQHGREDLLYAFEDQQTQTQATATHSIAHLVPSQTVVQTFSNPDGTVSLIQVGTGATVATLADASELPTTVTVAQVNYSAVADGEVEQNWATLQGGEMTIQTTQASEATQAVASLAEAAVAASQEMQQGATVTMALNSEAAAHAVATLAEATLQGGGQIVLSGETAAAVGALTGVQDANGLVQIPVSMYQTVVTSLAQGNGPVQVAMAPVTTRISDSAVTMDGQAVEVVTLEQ
Chain of Hepatocyte nuclear factor 4-alpha (Homo sapiens) (P41235 whole entry, looked up): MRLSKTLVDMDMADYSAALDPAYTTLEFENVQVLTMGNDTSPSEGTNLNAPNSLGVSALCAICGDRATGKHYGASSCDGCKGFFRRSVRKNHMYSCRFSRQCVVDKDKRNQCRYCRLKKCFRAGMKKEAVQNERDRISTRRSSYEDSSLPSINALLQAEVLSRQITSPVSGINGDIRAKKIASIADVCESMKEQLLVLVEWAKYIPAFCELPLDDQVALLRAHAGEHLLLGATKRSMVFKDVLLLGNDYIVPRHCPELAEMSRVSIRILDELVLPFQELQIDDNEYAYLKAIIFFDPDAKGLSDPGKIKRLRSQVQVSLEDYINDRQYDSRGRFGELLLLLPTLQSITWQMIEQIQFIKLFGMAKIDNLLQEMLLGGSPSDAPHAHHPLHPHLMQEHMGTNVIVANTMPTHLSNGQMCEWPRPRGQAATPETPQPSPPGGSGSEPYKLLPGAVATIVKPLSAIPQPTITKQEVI

CCCCOP(=O)(O)OCCCC
not listed: [13] | [14] | [15] | [16] | [17] | [18] | [19] | [20]
inactive: all other assays above

NNc1ccccc1
active: [11] 29.2 µM | [12] 36.6 µM
not listed: [3] | [4] | [6] | [18] | [19] | [20]
inactive: all other assays above

CC(Cc1ccc(C(C)(C)C)cc1)CN1C[C@@H](C)O[C@@H](C)C1 (stereo partly specified)
active: [14] 12.8 µM | [11] 21.7 µM | [12] 4.52 µM
not listed: [5] | [13] | [20]
inactive: all other assays above

C=C(Cl)Cl
not listed: [13] | [15] | [16] | [17] | [18] | [20]
inactive: all other assays above

N#CCNCC#N
not listed: [3] | [7] | [9] | [12] | [17] | [18] | [20]
inactive: all other assays above

Nc1cc(Cl)cc(Cl)c1
not listed: [3] | [8] | [9] | [11] | [16]
inactive: all other assays above

CC(C)(Cl)Cl
not listed: [7] | [8] | [13] | [16] | [17]
inactive: all other assays above

COc1cc(OC)c(OC)cc1C=O
not listed: [1] | [2] | [4] | [5] | [8] | [15]
inactive: all other assays above

CCCOC(=O)c1ccccc1C(=O)OCCC
active: [11] 86.3 µM | [12] 70.3 µM | [17] 76.1 µM
not listed: [3] | [8] | [14] | [16]
inactive: all other assays above

N#CCCCl
not listed: [4] | [5] | [6] | [9] | [11] | [13] | [19]
inactive: all other assays above

COCC(=O)N(c1c(C)cccc1C)N1CCOC1=O
active: [12] 27.4 µM
not listed: [3] | [4] | [8] | [11] | [17] | [18] | [19]
inactive: all other assays above
